Experimental data from PubChem BioAssay (NCI).
The panel holds about 83,000 compounds, 20% with a hit somewhere; the sample as a whole holds those more often.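 Cell lines were cultured in 96-well plates, exposed to a single compound concentration, and assessed for percent growth 48 hours later.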 A number with no mark means an inactive call. Active and inactive are the calls of the source. The calls were made as follows: active = growth percent below 10; inactive = the rest.

system: MDA-MB-231 breast; test: NCI-60 one-dose screen, 48 h (100 = growth as untreated, 0 = no growth, -100 = all killed); settings: 10 µM unless noted

In order of falling growth:
1. O=C1c2ccccc2CCc2ccccc21  96.8%
2. COC(=O)Nc1nc2ccc(C(=O)c3ccccc3N(C)C3COC3)cc2[nH]1  55.2%
3. COc1ccccc1Cn1cc2c(c1)-c1oncc1CC2  16.5%

With CC([C@H]1CC=C2C3CCC4=C[C@@H](N(C)C)CC[C@]4(C)C3CC[C@@]21C)N(C)C (stereo not given in full) the growth was -6.46% (active).

system: RXF 393 renal; test: as above; settings: 10 µM unless noted

In order of falling growth:
1. O=C1C(Cl)=C(SC2=NCCN2)C(=O)c2ccccc21  121%
2. CCNc1nnc(COc2ccc(CNC(=O)CCCC/C=C/C(C)C)cc2OC)o1  120%
3. O=S(=O)(O)c1ccc2c(c1)Sc1cc(S(=O)(=O)O)ccc1O2  116%
4. O=C(/C=C/c1c[nH]c2ccccc12)c1cc2ccccc2o1  114%
5. Cc1c(CN(C)C)cc(C(C)C)cc1C(C)C  112%
6. CC1(c2ccc(Br)cc2)NC(=O)NC1=O (stereo not given)  112%
7. C=CCN(C)C  111%
8. COc1ccc(/C=C2\SC(=O)N(Cc3cc(=O)oc4ccc(OC)cc34)C2=O)cc1  110%
9. O=S(=O)(Cc1cccc2c(CS(=O)(=O)c3ccc(Cl)cc3)cccc12)c1ccc(Cl)cc1  109%
10. O=C(O)c1occ(Cl)c1Cl  108%
11. COc1ccc(C(=O)CN2C(=O)NC(c3ccccc3)(c3ccccc3)C2=O)cc1  105%
12. Cc1cc(CSc2ccc(Cl)cc2)ccc1N  105%
13. CCCCN(CCCC)CC(O)CN(CC)CC (stereo not given)  104%
14. COc1ccccc1Nc1nnc(COc2ccc(CNC(=O)CCCC/C=C/C(C)C)cc2OC)o1  103%
15. Cc1ccc(C(=O)NN)cc1  103%
16. Cc1nnc(-c2cc3c(ccc4ccccc43)oc2=O)c2cn(-c3ccc(Cl)cc3)nc12  103%
17. O=C1c2ccccc2CCc2ccccc21  101%
18. COC1=C(OC)C(=O)c2ccccc2C1=O  93.2%
19. NNC(=S)N1N=C(c2cc3ccccc3o2)CC1c1c[nH]c2ccccc12 (stereo not given)  77.7%
20. COc1cc(-c2nc(/C=C3/C(=O)Nc4ccccc43)c3ccccn23)cc(OC)c1OC  76.2%
21. COc1ccc(/C=C2\CCCC3=C2N=C2SC=NN2C3c2ccc(OC)c(OC)c2)cc1OC (stereo not given)  50.4%
22. Cc1c(C(N)=O)sc2c1c(=O)n(Cc1ccccc1)c1nnc(S(C)(=O)=O)n21  49.3%
23. CC[C@@H](C)/C=C(C)/C=C/C(=O)c1c(O)c(-c2ccc(OC(=O)[C@@]34CC[C@@](C)(C(=O)O3)C4(C)C)cc2)cn(O)c1=O  31.6%
24. CCCCCCCCCCCCCCCCC(=O)O.CCCCCCCCCCCCCCCCCC(=O)O.CCCCCCCCCCCCCCCCCC(=O)O.CCCCCCCCCCCCCCCCCC(=O)O.CCCCCCCCCCCCCCCCCC(=O)O.CO[CH-]OC12COC1CC(O)C1(C)C(O)C(OC(C)O)C3=C(C)C(OC(=O)C(O)C([NH-])c4ccccc4)CC(O)(C(OC(=O)c4ccccc4)C21)C3(C)C.[Cu+].[Zn].[Zn].[Zn].[Zn].[Zn] (stereo not given)  24.3%
25. COc1ccc(Cn2cc3c(c2-c2ccccc2)CCc2cnoc2-3)cc1OC  13.1%

For COc1ccc(Cn2cc3c(c2)-c2oncc2CC3)cc1OC, the growth was 9.09% (active).
O=C(/C=C1\C(=O)N(Cc2ccccc2)c2ccccc21)c1ccc(OCCN2CCCCC2)cc1 was tested, and the growth was 0.729% (active).
For COc1ccc(Cn2cc3c(c2-c2ccc(OC)cc2)CCc2cnoc2-3)cc1, the growth was -1.78% (active).
CCCCCC(=C/c1ccccc1)/C=N/N=C(N)N was tested, and the growth was -31.3% (active).
For COc1ccccc1Cn1cc2c(c1)-c1oncc1CC2, the growth was 4.54% (active).

system: SF-268 CNS; test: as above; settings: 10 µM unless noted

In order of falling growth:
1. O=C(O)c1occ(Cl)c1Cl  113%
2. O=S(=O)(O)c1ccc2c(c1)Sc1cc(S(=O)(=O)O)ccc1O2  112%
3. Cc1c(CN(C)C)cc(C(C)C)cc1C(C)C  111%
4. CCCCN(CCCC)CC(O)CN(CC)CC (stereo not given)  106%
5. C=CCN(C)C  106%
6. COc1ccc(C(=O)CN2C(=O)NC(c3ccccc3)(c3ccccc3)C2=O)cc1  101%
7. CCS(=O)(=O)OCCO[C@H]1Cc2cc3ccc(=O)oc3cc2OC1(C)C  98.9%
8. CC1(c2ccc(Br)cc2)NC(=O)NC1=O (stereo not given)  98.4%
9. CCNc1nnc(COc2ccc(CNC(=O)CCCC/C=C/C(C)C)cc2OC)o1  97.1%
10. Cc1c(C(N)=O)sc2c1c(=O)n(Cc1ccccc1)c1nnc(S(C)(=O)=O)n21  96.7%
11. O=C1c2ccccc2CCc2ccccc21  96.5%
12. O=S(=O)(Cc1cccc2c(CS(=O)(=O)c3ccc(Cl)cc3)cccc12)c1ccc(Cl)cc1  92.5%
13. COc1ccccc1Nc1nnc(COc2ccc(CNC(=O)CCCC/C=C/C(C)C)cc2OC)o1  90.8%
14. CC1(C)Oc2cc3oc(=O)ccc3cc2C[C@@H]1OCCOS(=O)(=O)c1ccc(C#N)cc1  89.2%
15. COc1ccc(/C=C2\SC(=O)N(Cc3cc(=O)oc4ccc(OC)cc34)C2=O)cc1  88.8%
16. Cc1nnc(-c2cc3c(ccc4ccccc43)oc2=O)c2cn(-c3ccc(Cl)cc3)nc12  87.3%
17. O=C(/C=C/c1c[nH]c2ccccc12)c1cc2ccccc2o1  80.6%
18. O=C(/C=C1\C(=O)N(Cc2ccccc2)c2ccccc21)c1ccc(OCCN2CCCCC2)cc1  73.9%
19. C=C(C)[C@@H]1CC[C@]2(COC(=O)c3ccccc3C(=O)O)CC[C@]3(C)[C@H](CC[C@@H]4[C@@]5(C)CCCNC(C)(C)[C@@H]5CC[C@]43C)[C@@H]12  73.2%
20. Cc1cc(CSc2ccc(Cl)cc2)ccc1N  70%
21. O=C1C(Cl)=C(SC2=NCCN2)C(=O)c2ccccc21  62.1%
22. CC1(C)NCCC[C@]2(C)[C@H]3CC=C4[C@@H]5C[C@](C)(COC(=O)c6ccccc6C(=O)O)CC[C@]5(C)CC[C@@]4(C)[C@]3(C)CC[C@@H]12  60.7%
23. CC(C)OC(=O)[C@H](C)N[P@@](=O)(OC[C@@]1(C)O[C@@H](n2cc(F)c(N)nc2=O)C[C@@H]1O[P@](=O)(N[C@@H](C)C(=O)OC(C)C)Oc1ccccc1)Oc1ccccc1  54%
24. CCCCCCCCCCCCCCCCC(=O)O.CCCCCCCCCCCCCCCCCC(=O)O.CCCCCCCCCCCCCCCCCC(=O)O.CCCCCCCCCCCCCCCCCC(=O)O.CCCCCCCCCCCCCCCCCC(=O)O.CO[CH-]OC12COC1CC(O)C1(C)C(O)C(OC(C)O)C3=C(C)C(OC(=O)C(O)C([NH-])c4ccccc4)CC(O)(C(OC(=O)c4ccccc4)C21)C3(C)C.[Cu+].[Zn].[Zn].[Zn].[Zn].[Zn] (stereo not given)  47.6%
25. COc1ccc(Cn2cc3c(c2-c2ccccc2)CCc2cnoc2-3)cc1OC  47.1%
26. COc1cc(-c2nc(/C=C3/C(=O)Nc4ccccc43)c3ccccn23)cc(OC)c1OC  47%
27. COC(=O)Nc1nc2ccc(C(=O)c3ccccc3N(C)C3COC3)cc2[nH]1  45.7%
28. COc1ccc(/C=C2\CCCC3=C2N=C2SC=NN2C3c2ccc(OC)c(OC)c2)cc1OC (stereo not given)  41.6%
29. COc1ccccc1Cn1cc2c(c1)-c1oncc1CC2  35.2%
30. COc1ccc(Cn2cc3c(c2)-c2oncc2CC3)cc1OC  33.1%
31. COc1ccc(Cn2cc3c(c2-c2ccc(OC)cc2)CCc2cnoc2-3)cc1  30.5%
32. NNC(=S)N1N=C(c2cc3ccccc3o2)CC1c1c[nH]c2ccccc12 (stereo not given)  29.6%
33. COC(=O)/C=C/c1cc(O)c2oc(-c3ccc(O)c(O)c3)c(C(=O)OC)c2c1  25.2%

For CC[C@@H](C)/C=C(C)/C=C/C(=O)c1c(O)c(-c2ccc(OC(=O)[C@@]34CC[C@@](C)(C(=O)O3)C4(C)C)cc2)cn(O)c1=O, the growth was -1.52% (active).
CC1=C[C@@H]2c3c(c(O)c(O)c4oc5cc(O)cc(O)c5c(=O)c34)[C@@H](c3cc(O)c(O)c4oc5cc(O)cc(O)c5c(=O)c34)[C@@H]2C(C)(C)C1 was tested, and the growth was 3.54% (active).
With CC([C@H]1CC=C2C3CCC4=C[C@@H](N(C)C)CC[C@]4(C)C3CC[C@@]21C)N(C)C (stereo not given in full) the growth was 2.29% (active).
